MCF10A rereplic – induces DNA re-replication in MCF 10a normal breast cells | 350,000 tested, 2.9% active | Potency, µM (highest dose often 46.1 µM), usual class: activators | MCF 10A DNA re-replication, Hoechst nuclear intensity, 48 h; note: nearly all actives have a fitted effect of over 50% in size
VP16 counter – Gal4-VP16 reporter inhibition counter-screen; Drosophila S2 Gal4-VP16 UAS-luciferase, luminescence, 20 h; Potency, µM (highest dose often 53.6 µM), most hits filed as inhibitors; 310,000 tested, 3.5% active;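 note: Gal4-VP16 expression switched on by copper sulfate through the metallothionein promoter; nearly all actives have a fitted effect of over 50% in size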
KB-V1 MDR tox – KB-V1 MDR subline cytotoxicity; KB-V1 MDR cells viability, CellTiter-Glo, 72 h; Potency, µM (titrated, usually from 46.1 µM), actives largely listed as cytotoxic; 400,000 tested, 3.4% active; note: nearly all actives have a fitted effect of over 60% in size
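Luminescent ATP read-out (CellTiter-Glo, 10 min) measures survival of drug-selected KB-V1 MDR cells after 72 h, 37 degrees C compound exposure. Medium: phenol-red-free DMEM, 10% FBS. Values from fitted concentration-response curves.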
SW480 rerep – induces DNA re-replication in SW480 colon adenocarcinoma cells | AID 624297 | Potency, µM (series often up to 46.1 µM), usual class: activators | 340,000 tested, 1.8% active | SW480 DNA re-replication, Hoechst DNA content imaging, 48 h; note: nearly all actives have a fitted effect of over 55% in size
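Treated cells incubate 48 hr (37 C, 5% CO2), are stained 40 min with Hoechst, and nuclear fluorescence is enumerated; a rise in nuclei with high DNA signal marks re-replication.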
RORg inh – blocks mouse ROR gamma transcriptional activity | 310,000 tested, 5.4% active | Potency, µM (highest dose often 53.6 µM), most hits filed as inhibitors | P51450 | Drosophila S2 Gal4-RORgamma UAS-luciferase reporter, 20 h; note: nearly all actives have a fitted effect of over 60% in size
Target sequence (P51450 whole entry, looked up, the tested form may be a part): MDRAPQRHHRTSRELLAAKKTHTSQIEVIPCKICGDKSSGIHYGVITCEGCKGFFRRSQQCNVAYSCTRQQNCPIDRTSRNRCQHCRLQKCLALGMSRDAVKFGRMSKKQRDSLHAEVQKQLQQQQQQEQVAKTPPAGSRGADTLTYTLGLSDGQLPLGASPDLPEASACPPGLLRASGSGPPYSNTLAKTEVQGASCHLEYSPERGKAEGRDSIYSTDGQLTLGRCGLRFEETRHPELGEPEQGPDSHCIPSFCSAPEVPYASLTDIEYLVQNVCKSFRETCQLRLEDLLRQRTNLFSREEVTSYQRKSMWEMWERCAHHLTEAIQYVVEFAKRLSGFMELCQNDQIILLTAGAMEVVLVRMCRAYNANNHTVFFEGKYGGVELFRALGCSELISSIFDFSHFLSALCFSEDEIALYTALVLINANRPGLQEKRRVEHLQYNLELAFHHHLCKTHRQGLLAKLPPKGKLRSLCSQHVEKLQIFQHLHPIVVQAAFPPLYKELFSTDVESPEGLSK
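Luciferase reporter read in Schneider cells carrying Gal4-RORγ (mouse) and UAS-Photinus luciferase; cells given compound 1 h before 700 uM copper sulfate induction, then incubated 20 h at ambient temperature.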
KB-3-1 tox – KB-3-1 parental cell cytotoxicity | Potency, µM (highest dose often 46.1 µM), usual class: cytotoxic | KB-3-1 viability, CellTiter-Glo ATP luminescence, 72 h | 400,000 tested, 1.4% active; note: nearly all actives have a fitted effect of over 60% in size
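Parental KB-3-1 adenocarcinoma cells in phenol-red-free DMEM with 10% FBS were pin-treated with compounds at several concentrations, incubated 72 h at 37 °C, and viability read by CellTiter-Glo luminescence; concentration-effect curves were fitted after normalization.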
Each line names hits and unclear results; the compound was inactive in the other large screens; ! = not active in a repeat. A selection: hits, their analogues and other compounds. The true share with any hit is near 10%. Calls come from the whole dose curve; as a rule, active = well fitted curve in the direction sought with a large enough effect; inconclusive = small, poorly fitted or top-dose-only effect, or another doubt; inactive = no such curve, though single readings can be large; an effect the other way counts as inactive or inconclusive.

O=S(=O)(Nc1ccc(O)c(Sc2nc3ccccc3s2)c1)c1cccc2ccccc12	MCF10A rereplic inconclusive, VP16 counter 7.9µM, KB-V1 MDR tox inconclusive, RORg inh inconclusive, KB-3-1 tox inconclusive
CCn1c(/C=C/c2ccccc2)nc2ccccc2c1=O	KB-V1 MDR tox inconclusive, KB-3-1 tox inconclusive
CC1CCC2C(=O)N3C(CCC(C)[C@@H]3c3ccc(Br)cc3)C(=O)N2C1c1ccc(Br)cc1 (stereo partly specified)	none (no result: MCF10A rereplic, KB-V1 MDR tox, SW480 rerep, KB-3-1 tox)
COc1ccc(OC)c(NC(=O)CSc2ncc3c(n2)-c2ccccc2N(C)S3(=O)=O)c1	none (no result: MCF10A rereplic, VP16 counter, SW480 rerep, RORg inh)
CNC(=O)c1[nH]cnc1C(=O)Nc1ccccc1OC	VP16 counter 15.8µM, RORg inh 12.6µM, KB-3-1 tox inconclusive
CC(C)C[C@]1(c2ccccc2)ON(c2ccccc2C(F)(F)F)C1=O	MCF10A rereplic inconclusive, SW480 rerep inconclusive (no result: VP16 counter, RORg inh)
COc1cc2c(cc1OC)CN(S(=O)(=O)c1cccs1)CC2	KB-V1 MDR tox 18µM
COc1ccc(C(=O)N2C=Cc3ccccc3C2C#N)cc1 (stereo unspecified)	none (no result: MCF10A rereplic, VP16 counter, SW480 rerep, RORg inh)
CCN(CC)/[N+]([O-])=N/Oc1cc(O/N=[N+](\[O-])N(C)C)c([N+](=O)[O-])cc1[N+](=O)[O-]	RORg inh inconclusive (no result: MCF10A rereplic, KB-V1 MDR tox, SW480 rerep, KB-3-1 tox)
COC(=O)c1ccc2nc(-c3cccc(N)c3)cn2c1	VP16 counter 7.94µM, RORg inh 6.31µM
CCC(C)NC(=O)CCC(=O)Nc1ccc2nc(N3CC(C)CC(C)C3)cc(C)c2c1 (stereo unspecified)	MCF10A rereplic 21µM, SW480 rerep inconclusive
COC(=O)c1cc(S(=O)(=O)N(Cc2ccccc2)C(C)(C)C)c[nH]1	MCF10A rereplic 23.1µM, SW480 rerep 6.51µM, KB-3-1 tox inconclusive
CCc1ccc(CNC(=O)C2CCCN(c3nn4cc(-c5ccc(F)cc5)nc4s3)C2)cc1 (stereo unspecified)	none (no result: MCF10A rereplic, VP16 counter, SW480 rerep, RORg inh)
CCn1c(SCC(=O)N2c3ccccc3CCc3ccccc32)nc2c1c(=O)n(C)c(=O)n2C	KB-V1 MDR tox 2.1µM (no result: VP16 counter, RORg inh)
COc1cccc(CNC(=O)Cc2ccc(NC(=O)N3CCSc4ncccc43)cc2)c1OC	none (no result: MCF10A rereplic, VP16 counter, SW480 rerep, RORg inh)
CC(=O)Nc1ccc(S(=O)(=O)N(C)c2ccc(OCCOc3ccccc3F)cc2)cc1	none (no result: VP16 counter, RORg inh)
CCOc1ccccc1NC(=O)C(=O)CC(=O)c1ccc(OC)cc1	VP16 counter 4µM, KB-V1 MDR tox 16µM, RORg inh 6.3µM
COc1cccc(-c2cc(C(=O)NCC3CCCO3)c3cc(Br)cc(C)c3n2)c1 (stereo unspecified)	none
Cc1cc(C)cc(S(=O)(=O)c2cn(C)c3cc(N4CCN(C)CC4)c(F)cc3c2=O)c1	MCF10A rereplic 23µM, KB-V1 MDR tox inconclusive
O=C1c2cccc3cccc(c23)C(=O)N1c1ccccn1	none
CSc1cccc(NC(=S)N(CCCN2CCCC2)Cc2cccs2)c1	KB-V1 MDR tox inconclusive, RORg inh inconclusive
Cc1ccc2onc(CNC(=O)NCc3ccc(Cl)cc3)c2c1	none (no result: MCF10A rereplic, VP16 counter, SW480 rerep, RORg inh)
CCc1nn(CC(=O)Nc2ccc(N(CC)CC)cc2C)c(=O)c2cc3sccc3n12	none (no result: MCF10A rereplic, VP16 counter, SW480 rerep, RORg inh)
CCn1c(-c2ccc(C)cc2)nn(CC(=O)NCCc2ccccc2)c1=S	MCF10A rereplic inconclusive, KB-V1 MDR tox inconclusive, KB-3-1 tox inconclusive
Cn1c(O)c(N=NC(N)=S)c2ccccc21	VP16 counter 3.2µM, RORg inh 1.1µM (no result: KB-V1 MDR tox, KB-3-1 tox)
Cc1ccc(NC(=O)CN(C)CC(=O)Nc2ccc(F)c(Cl)c2)cc1	MCF10A rereplic 21µM
Cc1cccc(C2=NN(c3ccc(Br)cc3)[C@@H](C(=O)N3CCOC3=O)[C@@H]2c2ccccc2)c1	MCF10A rereplic 1.46µM, SW480 rerep inconclusive
CN(C)c1ncc(S(=O)(=O)c2ccccc2)c(-c2ccccc2Cl)n1	KB-V1 MDR tox 18µM
COc1ccc(-c2coc3ccc(OC4OC(COC(C)=O)C(OC(C)=O)C(OC(C)=O)C4OC(C)=O)cc3c2=O)cc1 (stereo unspecified)	none (no result: MCF10A rereplic, KB-V1 MDR tox, SW480 rerep, KB-3-1 tox)
COc1ccccc1/C=C/C(=O)/C=C/c1ccccc1O	MCF10A rereplic 10.3µM, VP16 counter inconclusive, KB-V1 MDR tox inconclusive, SW480 rerep inconclusive, RORg inh inconclusive, KB-3-1 tox inconclusive
CC(C)CC(=O)NC(=S)Nc1ccc(NC(=O)c2ccco2)cc1	SW480 rerep inconclusive, RORg inh 13µM, KB-3-1 tox inconclusive
CCCCNC(=O)O[C@@H]1C[C@@H]2CCN3C(=O)CCC[C@H]([C@H]1CC)[C@H]23	KB-V1 MDR tox 20.6µM!
Cc1cc(C(=O)N/N=C/c2cccc(Cl)c2Cl)no1	none
COc1cc(OC)cc(C(=O)N/N=C/c2ccc(OC)c(COc3ccc(F)cc3)c2)c1	MCF10A rereplic 5.8µM, VP16 counter inconclusive, KB-V1 MDR tox 10.3µM, SW480 rerep 5.8µM, RORg inh 3.98µM, KB-3-1 tox inconclusive
CN(C)c1ccc(/C=C/c2ccnc3c(N)cccc23)cc1	KB-3-1 tox inconclusive (no result: MCF10A rereplic, VP16 counter, SW480 rerep, RORg inh)
CC(=O)n1cc([C@H]2C=C(C(=O)NCc3ccccc3)O[C@@H](OCc3ccc(CO)cc3)C2)c2ccccc21	MCF10A rereplic 18µM
CCCN(CC1CC1)C(=S)NC(=O)c1ccc(S(=O)(=O)N2CCOCC2)cc1	VP16 counter 0.89µM, RORg inh 0.35µM
Cc1cc2c(C)nc3ccccc3c2o1	none
CO/N=C(/C(=O)N[C@@H]1C(=O)N2C(C(=O)O)=CCS[C@H]12)c1csc(N)n1	none (no result: KB-V1 MDR tox, KB-3-1 tox)
S=C(Nc1ccccc1)N1CCN(C(=S)Nc2ccccc2)CC1	none (no result: MCF10A rereplic, KB-V1 MDR tox, SW480 rerep, KB-3-1 tox)
CCn1ccc2c(OCC(=O)Nc3ccc(OC)cc3OC)cccc2c1=O	none (no result: MCF10A rereplic, VP16 counter, SW480 rerep, RORg inh)
COc1cccc(N/C(C)=C/C(=O)c2ccc(Br)cc2)c1	MCF10A rereplic 21µM, VP16 counter inconclusive, RORg inh inconclusive
CCN(C(=O)c1cc2c(=O)n3cccc(C)c3nc2n1CCCOC)C1CCCCC1	MCF10A rereplic 18µM, KB-V1 MDR tox inconclusive, SW480 rerep 29µM
CN(C)S(=O)(=O)c1cccc(NC(=S)NC23CC4CC(CC(C4)C2)C3)c1	MCF10A rereplic inconclusive, VP16 counter inconclusive, SW480 rerep inconclusive, RORg inh 4.47µM
Cc1ccc(S(=O)(=O)NCC2CCC(C(=O)N3CCN(C)CC3)CC2)cc1 (stereo unspecified)	MCF10A rereplic 18µM, SW480 rerep inconclusive
CCOC(=O)c1cc2c(=O)n3ccccc3nc2n(Cc2ccco2)c1=NC(=O)c1cccnc1	MCF10A rereplic inconclusive, SW480 rerep 6.51µM
Cc1cc(C)c(NC(=O)Cc2ccc(-n3c(C)nc4cccnc43)cc2)c(C)c1	none (no result: MCF10A rereplic, VP16 counter, SW480 rerep, RORg inh)
